Bioassay records: PubChem, National Center for Advancing Translational Sciences (NCATS)
IL1B secr inh – inhibitors of inflammasome signaling (IL-1 beta secretion). AID 743279. activity change, % at 57.5 µM. THP-1 LPS/ATP IL-1B secretion, AlphaLISA, 16 h; stronger effect = lower value. 360,000 tested, 4.7% active; in the data active = activity change below about -50%; inconclusive = mostly about -30% to -49%
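THP-1 cells pretreated 1 hr with compounds (up to 57.5 uM final), then stimulated with LPS (250 ng/mL final) plus ATP (1.25 mM final); secreted IL-1B measured by AlphaLISA after 16 hr, decreased signal indicating inhibition.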
RORgamma inh – inhibitors of mouse ROR gamma transcriptional activity; P51450; Drosophila S2 Gal4-RORgamma UAS-luciferase reporter, 20 h; Potency, µM (doses to about 53.6 µM), for inactives: at the top dose activity change, negative = inhibition, actives largely listed as inhibitors; 310,000 tested, 5.4% active; AID 2551; also: potency is read from the fitted curve at half-maximal effect; nearly all actives have a fitted effect of over 60% in size
Target sequence (P51450 whole entry, looked up, the tested form may be a part): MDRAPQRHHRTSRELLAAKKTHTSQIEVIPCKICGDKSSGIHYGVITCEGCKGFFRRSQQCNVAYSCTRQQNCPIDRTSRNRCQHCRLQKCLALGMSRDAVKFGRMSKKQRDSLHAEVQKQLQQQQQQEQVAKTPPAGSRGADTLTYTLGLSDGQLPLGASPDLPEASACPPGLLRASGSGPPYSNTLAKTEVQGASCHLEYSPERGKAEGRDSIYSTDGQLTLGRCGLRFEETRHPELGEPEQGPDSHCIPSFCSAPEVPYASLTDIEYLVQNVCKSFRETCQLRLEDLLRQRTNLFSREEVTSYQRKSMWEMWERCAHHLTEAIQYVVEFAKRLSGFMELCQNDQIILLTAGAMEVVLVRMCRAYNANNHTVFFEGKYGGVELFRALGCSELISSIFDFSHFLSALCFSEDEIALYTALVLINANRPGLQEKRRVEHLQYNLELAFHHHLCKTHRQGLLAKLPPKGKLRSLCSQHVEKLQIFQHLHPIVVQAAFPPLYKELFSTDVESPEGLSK
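Drosophila Schneider cells stably carrying a metallothionein-driven Gal4 DBD–ROR gamma fusion and a UAS-Photinus luciferase reporter were exposed to compound for 1 hr, then induced with copper sulfate (700 uM final) for 20 hr at ambient temperature before luminescence reading.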
Gal4-VP16 FLuc – inhibits Gal4-VP16 luciferase reporter, ROR gamma counter-screen | Potency, µM (highest dose often 53.6 µM), inactives show at the top dose activity, negative = inhibition, actives largely listed as inhibitors | Drosophila S2 Gal4-VP16 UAS-luciferase, luminescence, 20 h | 310,000 tested, 3.5% active | AID 2546;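 also: Gal4-VP16 expression switched on by copper sulfate through the metallothionein promoter; potency is read from the fitted curve at half-maximal effect; nearly all actives have a fitted effect of over 50% in size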
TDP1 cell CPT – DT40-hTDP1 cell growth loss with CPT; 420,000 tested, 12% active; Potency, µM (doses to about 46.2 µM), without a hit: at the top dose activity change, negative = growth inhibition, hits mostly inhibitors; AID 686979; chicken DT40 Tdp1-/-;hTDP1 cells + 20 nM CPT, ATP luminescence, 48 h; also: potency is read from the fitted curve at half-maximal effect; nearly all actives have a fitted effect of over 55% in size
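Cell growth measured by CellTiter-Glo luminescence after a minimum 48 h, 37 C compound exposure with 20 nM CPT in Tdp1-knockout DT40 cells stably expressing hTDP1, seeded 400/well; qHTS titration format.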
TDP1 cell noCPT – qHTS for Inhibitors of human tyrosyl-DNA phosphodiesterase 1 (TDP1): qHTS in cells in absence of CPT. 420,000 tested, 15% active. DT40 Tdp1-/- hTDP1 cells, no CPT, ATP luminescence, 48 h. Potency, µM (highest dose often 46.2 µM), inactives show top-dose activity change, negative = growth inhibition, usual class: inhibitors. AID 686978, 2013; also: potency is read from the fitted curve at half-maximal effect; nearly all actives have a fitted effect of over 55% in size
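DT40 Tdp1-/-;hTDP1 cells, no CPT (DMSO vehicle only), 400 cells/well; compounds pin-transferred; ≥48 hr, 37 °C; CellTiter-Glo 30 min RT dark, luminescence read.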
LDHA block – LDHA (human) enzyme inhibition | purified LDHA, NADH/diaphorase-resazurin fluorescence; stronger effect = lower value | 480,000 tested, 0.15% active | activity change, % (values are at about 110 or 230 µM); in the data active = activity change below about -30%; inconclusive = mostly about -25% to -30%;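 also: plate controls were DMSO wells for no effect and wells without enzyme for full effect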
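Human LDH5 at 2 nM final in Tris HCl pH 7.4 with 0.06 mM NADH and 0.2 mM pyruvate, reacted 5 minutes at room temperature. Remaining NADH coupled via diaphorase/resazurin; resorufin fluorescence read at 0 and 20 minutes, normalized to enzyme-free and DMSO wells.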
* = called active by the depositor; ? = inconclusive; . = no result shown; [ ] = remark or other dose. Hits are enriched below; roughly 18% of the tested compounds scored in any of these assays. Unless noted, calls follow the shape of the dose curve; as a rule, active = well fitted curve in the direction sought with a large enough effect; inconclusive = small, poorly fitted or top-dose-only effect, or another doubt; inactive = no such curve, though single readings can be large; an effect the other way counts as inactive or inconclusive. Unless noted, % is scaled to controls: 0 for no effect and ±100 for the full control effect.

SMILES	IL1B secr inh	RORgamma inh	Gal4-VP16 FLuc	TDP1 cell CPT	TDP1 cell noCPT	LDHA block
CCCc1cc(NCc2ccccn2)n2nc(C)c(-c3ccccc3)c2n1	22.3	0.0891µM*	0.562µM*	0.581µM*	0.92µM*	1.2
Cc1ccc(S(=O)(=O)N2CCCCC2CCNC(=O)C(=O)Nc2ccccc2F)cc1 (stereo unspecified)	67.3	.	.	6.51µM*	5.8µM*	-3.4
c1ccc(C2(CN3CCNC[C@H]3Cc3cccc4ccccc34)CC2)cc1	-67.5*	.	.	?	?	11.0
Cc1ccccc1-c1nc(S(=O)(=O)c2ccc(Br)cc2)c(NCc2cccnc2)o1	?	-0.1%	-7.3%	-7.4%	-24.6%	-3.2
Cc1ccc(NC(=O)Nc2ccc(Cl)cc2)c(Br)c1	-21.1	24.5%	-9.3%	?	23.1µM*	-4.9
CC(=O)/C(=N/Nc1ccccc1)Sc1nnc(CCc2ccccc2)n1-c1ccccc1	-76.1*	-8.8%	-3.2%	11.6µM*	18.4µM*	-2.0
Cc1nc(SCC(=O)N(Cc2ccc(F)cc2)C2CCCCC2)sc1CC(N)=O	.	.	.	.	.	-6.8
Cc1ccc(NC(=O)CN(C)C(=O)c2cccc(S(=O)(=O)N3CCc4ccccc43)c2)cc1	-25.3	.	.	20.6µM*	16.4µM*	-2.5
Cc1cccc(CSc2nc(N)c(C#N)c(-c3cccs3)c2C#N)c1	-54.3*	?	?	?	?	0.0
O=C(NC(c1ccccc1)C(Cl)(Cl)Cl)c1ccccc1 (stereo unspecified)	-10.3	15.5%	-7.7%	20.6µM*	20.6µM*	-11.9
CS(=O)(=O)N1CC2CCCN2c2ccc(C(F)(F)F)cc21 (stereo unspecified)	-8.6	0.0%	-14.2%	-5.3%	-25.7%	-10.8
COc1cc(C(=O)N/N=C/c2ccsc2C)cc(OC)c1OC	56.1	12.6µM*	?	1.16µM*	0.651µM*	-4.1
O=C(N/N=C/c1cccc([N+](=O)[O-])c1)c1cccc2cc[nH]c12	10.7	-0.8%	1.7%	-11.9%	-25.8%	-13.9
CCOC(=O)CC1(NC(=O)c2cc(COc3ccc(F)c(F)c3)on2)CCCCC1	27.3	?	-13.4%	23.1µM*	18.4µM*	-1.9
CCCC(=O)n1nc(-c2ccco2)nc1SCc1ccccc1	0.0	19.2%	?	3.66µM*	?	-1.1
Cn1nc(C(=O)Nc2ccc3c(c2)OCCO3)c2ccccc2c1=O	?	.	.	-18.3%	-6.5%	-2.7
CCc1nnc(NC(=O)CCC(=O)N2CCN(Cc3ccc(Cl)cc3)CC2)s1	5.4	30.5%	-3.8%	18.4µM*	23.1µM*	-7.6
COc1cc2ncnc(NCc3ccco3)c2cc1OC	-10.5	?	-2.8%[10 µM]	18.4µM*	?	-5.5
COc1ccc(NC(=O)c2cnc(SCC(=O)NCCc3ccccc3)n(C)c2=O)cc1	12.2	.	.	?	-27.4%	-4.7
Oc1ccc(C=NNc2nc3ccccc3s2)c(O)c1	-0.7	.	.	3.66µM*	4.11µM*	-6.6
C/C(=N\OCC(=O)N/N=C/c1ccccc1O)c1cccs1	247.2	1.12µM*	2.24µM*	4.11µM*	4.61µM*	5.5
COc1ccc(OC)c(-c2cc3ccc(O)cc3oc2=O)c1	.	.	.	.	.	-6.1
N#C/C(=C\c1ccc(-c2nc3ccccc3s2)o1)C(N)=O	23.2	?	-6.7%	?	18.4µM*	0.6
COc1cccc(C(=O)Nc2sc3c(c2C(N)=O)CCC(C)C3)c1OC(F)F (stereo unspecified)	.	.	.	.	.	9.0
Cc1cc(C)c2nc(NC(=O)c3ccc([N+](=O)[O-])o3)sc2c1	?	-21.4%	1.1%	-8.9%	2.9%	-7.2
SMILES	IL1B secr inh	RORgamma inh	Gal4-VP16 FLuc	TDP1 cell CPT	TDP1 cell noCPT	LDHA block
COc1ccc(/C=N/NC(=O)c2cccc([N+](=O)[O-])c2)cc1OC	-8.1	-39.0%	-1.7%	-9.7%	8.7%	-1.8
COP(=O)(OC)c1nc(-c2ccccc2)oc1N1CCOCC1	2.4	3.5%	-2.4%	22.5%	0.3%	1.2
COc1ccc(C(=O)N/N=C(\C)c2ccc3c(c2)C2C=CCC2C(c2ccccc2)N3)cc1 (stereo unspecified)	-5.0	?	-0.3%	?	14.6µM*	10.8
O=C(NCc1ccccc1)C(=O)Nc1nc(C23CC4CC(CC(C4)C2)C3)cs1	23.0	7.94µM*	7.08µM*	23.1µM*	?	-0.7
COc1cc2oc3ccc(C#Cc4ccc(N)cc4)cc3c(=O)c2cc1OC	-22.6	.	.	?	?	-1.8
OC[C@@H]1CN(Cc2ccc(Cl)cc2)C[C@H](n2cnc3c(NC4CCC4)ncnc32)O1	-84.5*	.	.	?	?	-0.1
C=C(C)CN1CCN(CCC(=O)O)CC1	.	.	.	.	.	-9.1
S=C(NCCc1ccccc1)N1CCCC1	-6.5	.	.	11.0%	9.2%	-4.9
CCCOCc1cc(CN2CCN(c3cccc(Cl)c3)CC2)c(O)c2ncccc12	.	.	.	5.8µM*	5.17µM*	3.1
NS(=O)(=O)c1ccc(N/N=C/c2cccc(O)c2)c([N+](=O)[O-])c1	.	.	.	.	.	-6.9
Cc1ccccc1NC1C2CC3CC(C2)CC1C3 (stereo unspecified)	.	.	.	.	.	2.6
Cc1nn2c(NCc3ccccn3)cc(C(C)C)nc2c1-c1ccccc1	0.0	0.0891µM*	0.631µM*	16.4µM*	?	-9.8
Cc1nc(Cl)c(C(=O)O)c(C)c1Cl	.	.	.	.	.	6.6
CC(C)C[C@H]1CN=C(Nc2ccccc2)N1CC1CCC1	-11.3	-16.8%	0.4%	?	?	-6.3
CCCCn1c(-c2ccc([N+](=O)[O-])cc2)n[nH]c1=S	19.5	2.24µM*	8.91µM*	-4.0%	-7.2%	-3.1
CCn1c(=NC(=O)CN2C(=O)CCC2=O)sc2c(OC)ccc(OC)c21	-20.1	-9.5%	0.3%	?	?	1.7
CC1=NC(=O)C(N=Nc2ccccc2)N1c1ccccc1 (stereo unspecified)	3.7	-8.3%	?	-5.9%	-13.9%	-1.4
CCCC(=O)Nc1nc(C(=O)OCC)cs1	-0.1	14.2%	-7.4%	-2.4%	-18.2%	-3.7
NCCCCOc1ccc(OCc2ccccc2)cc1	.	.	.	.	.	-0.6
N#CCCn1cc(C(=O)O)c(-c2ccc3ccccc3c2)n1	0.8	5.4%	-9.4%	7.8%	1.0%	-10.2
Nc1cc2sc(-c3ccc(C(=O)O)cc3)nc2cc1Cl	10.1	10µM*	11.2µM*	8.2µM*	?	7.5
CC(C)c1ccc(N(C(=O)c2cc3ccccc3oc2=O)C2C=CS(=O)(=O)C2)cc1 (stereo unspecified)	-5.4	24.0%	-3.9%	?	13µM*	-4.8
Cc1ccc(N=Nc2ccc(O)c(/C=N\NC(=O)c3ccc(N)cc3)c2)cc1C	86.5	3.16µM*	2.24µM*	10.3µM*	13µM*	-8.9
